Results reported in PubChem BioAssay AID2320 (National Center for Advancing Translational Sciences (NCATS), 2010).
Records with an inconclusive call do not appear. Values without a mark were called inactive. Calls of active or inactive are those of the source. Calls come from the whole dose curve.

assay: A qHTS for Small Molecule Inhibitors of Shiga Toxin (Confirmatory); settings: Cell-based Shiga toxin protection reporter assay; series mostly up to 38.3 µM; activity, positive = inhibition of toxin: at the top concentration; note: nearly all actives have a fitted effect of over 75% in size; for activity, positive = inhibition of toxin: 0% is about no effect
Potency is the fitted concentration of half-maximal effect.

SMILES	activity, positive = inhibition of toxin	Potency
CSc1nc(C)c2cc(C)oc2n1	-1.75%	–
CN(C)C(CNC(=O)CCC(=O)c1ccc(Br)cc1)c1ccccc1 (stereo not drawn)	-16%	–
COc1cccc(C(=O)NNC(=O)C2CC(C)=C(C)CC2C(=O)O)c1 (stereo not drawn)	-47.7%	–
COc1cc(O)c2c(c1)oc(=O)c1c3cc(O)c(O)cc3oc21	–	7.98 µM (active)
O=C(NCC(=O)N1CCCC(C(F)(F)F)C1)c1ccc(Oc2ccccc2)cc1 (stereo not drawn)	11.5%	–
Cc1ccc(NC(=S)c2nc3ccccc3s2)cc1	–	0.895 µM (active)
COc1ccc2[nH]c(-c3ccccc3)cc(=O)c2c1	–	0.0711 µM (active)
O=C(NC1CCCCC1)c1cccc(S(=O)(=O)N2CCCCC2)c1	-35.4%	–
N#Cc1ccc(N=c2ssnc2Cl)cc1	16.9%	–
CCOC(=O)c1[nH]c2ccc(OC)cc2c1NC(=O)C(C)N1CCC2(CC1)OCCO2 (stereo not drawn)	-37.1%	–
O=C(NCC1CCCO1)Nc1ccc2c(c1)OCO2 (stereo not drawn)	–	22.5 µM (active)
O=C(O)c1cc(S(=O)(=O)Nc2ccc(OCc3ccccc3)cc2)ccc1Br	–	7.11 µM (active)
Cc1cc(C)n(-c2nc3c(c(=O)[nH]c(=O)n3C)n2Cc2cccc(Br)c2)n1	20%	–
COc1ccc(-c2cc(-c3ccccc3O)[nH]n2)cc1OC	–	2.25 µM (active)
CCOc1ncccc1C(=O)Nc1c(C)n(C)n(-c2ccccc2)c1=O	-36%	–
CCOC(=O)C1(CCCc2ccccc2)CCN(C(=O)CCn2cncn2)CC1	14.8%	–
Cc1cccc(NC(=O)C2CCCC2)c1	–	0.0252 µM (active)
Cc1cc(Cl)ccc1NC(=O)CN1CCC(C(O)(c2ccccc2)c2ccccc2)CC1	-5.9%	–
CCN(C1CCCCC1)S(=O)(=O)c1ccc(S(=O)(=O)NCc2ccncc2)cc1	34.1%	–

SMILES	activity, positive = inhibition of toxin	Potency
O=C(NCCN1C(=O)S/C(=C\c2ccc(Cl)cc2)C1=O)c1ccc(F)c(S(=O)(=O)N2CCOCC2)c1	–	6.34 µM (active)
COc1cc(/C=C2/C(=O)c3cccc([N+](=O)[O-])c3C2=O)c(Br)cc1O	–	22.5 µM (active)
COc1cccc(C(C(=O)NC2CCCC2)N(C(=O)c2ccco2)C2CC2)c1OC (stereo not drawn)	–	8.95 µM (active)
CCOC(=O)c1c(C)[nH]c(C2=NNC(=NC3CC3)SC2)c1C	–	0.0449 µM (active)
CCN(CCn1cccn1)Cc1nc(-c2ccccc2)no1	7.23%	–
CCCn1c(C)cc(/C=C(\C#N)C(=O)OCC(=O)Nc2ccc(OC)c(Cl)c2)c1C	–	8.95 µM (active)
COc1ccc(OCc2cccc(C(=O)O)c2)cc1	–	0.0356 µM (active)
COc1ccc(N(CCC#N)S(=O)(=O)c2ccc(Cl)cc2)cc1	5.18%	–
O=C(Nc1cccc(-c2csc(Nc3ccc(Cl)cc3)n2)c1)c1ccccc1	–	6.34 µM (active)
CCOc1ccc2nc(SCC(=O)NC3CCCCC3)[nH]c2c1	-7.39%	–
O=C(Cc1cccs1)Nc1nc(-c2ccc(F)c(F)c2)cs1	–	6.34 µM (active)
COc1cccc(/C=C/C(=O)c2cccc([N+](=O)[O-])c2)c1OC	39.5%	–
CCOC(=O)C1=C(C)NC(=O)NC1c1ccc(OCC(=O)Nc2ccccc2)c(OC)c1 (stereo not drawn)	-50.5%	–
CNC(=O)CSc1nnc(-c2cc(C)cc(C)c2)o1	43.7%	–
Cc1cccc(C(=O)NC(NCCc2ccccc2)C(Cl)(Cl)Cl)c1 (stereo not drawn)	24.6%	–
CCCCC1(C)Nc2ccccc2-c2nc3ccccc3n21 (stereo not drawn)	–	12.6 µM (active)
NS(=O)(=O)c1cc(C(=O)NCC2CCCCC2)ccc1Cl	1.11%	–
Cc1cc(N2CCCCCC2)nc(-c2ccccc2O)n1	–	17.9 µM (active)
CC1(C)Cc2c(cnn2-c2ccccc2)C(NC(=O)CCN2CCCCO2)C1 (stereo not drawn)	20.1%	–
